Many of the other results were omitted from the sample, so hits are more common in it than they were.
ST2 inh: inhibitors of human ST2 (IL1RL1) binding to IL-33; AlphaLISA ST2-Fc/biotin-IL-33 interaction, 1 h; inhibition, % for hits at 17 µM; AID 1259354; 78,000 compounds, 2.3% hits; in the data active = inhibition above about 30%
Target sequence (Q01638 whole entry, looked up): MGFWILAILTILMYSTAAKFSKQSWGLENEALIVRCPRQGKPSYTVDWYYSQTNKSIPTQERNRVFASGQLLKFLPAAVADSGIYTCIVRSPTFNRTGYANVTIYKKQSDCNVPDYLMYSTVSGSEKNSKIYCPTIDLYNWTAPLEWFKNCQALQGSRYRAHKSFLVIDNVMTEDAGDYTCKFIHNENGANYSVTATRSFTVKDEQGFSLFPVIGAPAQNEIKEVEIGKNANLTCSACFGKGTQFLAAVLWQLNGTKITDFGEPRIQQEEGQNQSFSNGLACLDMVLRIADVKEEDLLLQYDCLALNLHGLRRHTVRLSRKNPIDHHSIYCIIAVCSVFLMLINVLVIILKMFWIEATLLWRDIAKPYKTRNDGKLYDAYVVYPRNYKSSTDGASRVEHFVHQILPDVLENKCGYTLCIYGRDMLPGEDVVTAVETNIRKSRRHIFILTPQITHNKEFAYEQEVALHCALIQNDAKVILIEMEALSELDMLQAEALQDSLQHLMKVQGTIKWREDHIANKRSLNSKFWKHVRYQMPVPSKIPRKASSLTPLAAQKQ
* = called active by the depositor.

Screening Oc1cccc2ccc(/C=C/c3cc4c(cc3Cl)OCO4)nc12 returned ST2 inh 32%*.
O=C1NC(=O)/C(=C/c2ccc([N+](=O)[O-])cc2)S1 was read as ST2 inh inactive.
`Cc1ccc(-n2c(-c3ccc(F)cc3)cn3c4c(=O)n(C)c(=O)n(C)c4nc23)cc1` gave ST2 inh inactive.
For N#Cc1cc2c(=O)n3ccccc3nc2n(CCc2ccccc2)c1=N the results were ST2 inh inactive.
For COc1ccccc1CN1CCCCCC1 the results were ST2 inh inactive.
Screening O=C(O)C1C2C=CC(O2)C1C(=O)Nc1ccc2c(c1)OCO2 (centres undefined) returned ST2 inh 31%*.
`COc1ccc2c(c1)CCc1c(C(=O)Nc3cccc(O)c3)noc1-2` gave ST2 inh inactive.
CC1=NN(c2cccc(Br)c2)C(=O)/C1=C\c1ccc(N(C)C)cc1 was read as ST2 inh inactive.
Screening COc1ccc2cc3cc(C(=O)Nc4cc(Cl)ccc4OC)oc3nc2c1 returned ST2 inh inactive.
CC(=O)N1CCC(N2C[C@H](O)C[C@H]2c2nc(CS(=O)(=O)c3ccc(F)cc3)no2)CC1 was read as ST2 inh inactive.
CCCCOc1ccc(/C=c2\sc3nc(=O)c(C)nn3c2=O)cc1OC was read as ST2 inh inactive.
Screening Cc1ccc(CN2CC[C@H](c3nnc(C)o3)C2)o1 returned ST2 inh inactive.
Screening CC(=O)Oc1ccc2c(=O)c(Oc3ccccc3)coc2c1 returned ST2 inh inactive.
CCCCOc1ccc(C2C(C#N)=C(N)Oc3n[nH]c(C)c32)cc1 (centres undefined) was read as ST2 inh inactive.
`CCN(CC)c1ccc2cc(-c3nc4ccccc4s3)c(=O)oc2c1` gave ST2 inh inactive.
O=C(Nc1ncc(S(=O)(=O)c2ccc([N+](=O)[O-])cc2)s1)c1ccccc1Br was read as ST2 inh inactive.
`O=[N+]([O-])c1cccc(CN2CCCCCC2)c1` gave ST2 inh inactive.
Screening COc1ccc2nc(CNC(=O)c3ncc[nH]3)[nH]c2c1 returned ST2 inh inactive.
CN1CCN(Cc2cc([N+](=O)[O-])ccc2O)CC1 was read as ST2 inh inactive.
For O=C(c1cc([N+](=O)[O-])ccc1Cl)n1nnc2ccccc21 the results were ST2 inh inactive.
For COc1ccc(N(CC(=O)Nc2ccc(Br)cc2)S(C)(=O)=O)cc1Cl the results were ST2 inh inactive.
For Cc1cccc2oc(-c3ccc(N=Cc4cccc([N+](=O)[O-])c4O)cc3)nc12 the results were ST2 inh inactive.
Screening Clc1ccc(-c2csc(=Nc3ccccc3)n2CCCN2CCOCC2)cc1 returned ST2 inh 64%*.
O=S(=O)(c1ccccc1)c1nc(-c2ccco2)oc1SCc1ccccc1F was read as ST2 inh inactive.
CC1C(=O)C(C)C(c2ccc(F)cc2)NC1c1ccc(F)cc1 (centres undefined) was read as ST2 inh inactive.
CCc1ccc(S(=O)(=O)N=C2C=C(Nc3ccc(O)cc3)C(=O)c3ccccc32)cc1 was read as ST2 inh 91%*.
Screening CC(=O)Nc1ccc(S(=O)(=O)N(CCCN2CCOCC2)Cc2cccs2)cc1 returned ST2 inh inactive.
Screening Cc1cc(C)n2nc(SCc3ccccc3Cl)nc2n1 returned ST2 inh inactive.
COC(=O)c1ccc(CSc2nncc3ccccc23)cc1 was read as ST2 inh inactive.
Cn1cncc1-c1nnc([C@H]2CCN(Cc3ccccc3)C2)o1 was read as ST2 inh inactive.
CS(=O)(=O)N1Cc2ccccc2CC1C(=O)NC1CCCCCCC1 (centres undefined) was read as ST2 inh inactive.
CCOc1ccc(/C=C2\C(=O)NN(c3cccc(Br)c3)C2=O)cc1OCC was read as ST2 inh inactive.
CCC(Sc1nc2ccccc2c2nc3ccccc3n12)C(=O)NCCCOC (centres undefined) was read as ST2 inh inactive.
`O=C(O)C[C@@H]1CCN(C(=O)Cc2ccccc2)C[C@@H]1CCN1CCN(c2cccc(C(F)(F)F)c2)CC1` gave ST2 inh inactive.
`COc1ccccc1-n1c(O)c(C=Nc2ccc(C(F)(F)F)cc2)c2ccccc2c1=O` gave ST2 inh 33%*.
Screening O=C1OC(c2cc([N+](=O)[O-])ccc2Cl)=N/C1=C\c1cccc(I)c1 returned ST2 inh inactive.
`Cc1ccccc1C1NC(=O)NC2=C1C(=O)CC(C)(C)C2` (centres undefined) gave ST2 inh inactive.
For CCn1ncnc1C1CC(=O)Nc2c1c(-c1ccccn1)nn2C (centres undefined) the results were ST2 inh inactive.
For C=CCc1cc(OC)c(O)c(-c2cc(CC=C)cc(OC)c2O)c1 the results were ST2 inh 41%*.
Cc1ccc(C2(O)CCN(C(=O)c3ccc4c(c3)nnn4C)CC2)nc1 was read as ST2 inh inactive.
CC(C)(C)NC(=O)CN1C(=O)S/C(=C\c2ccccc2)C1=O was read as ST2 inh inactive.
`COc1ccc(Cl)cc1C(=O)Nc1ccc(C)c(-c2nc3ncccc3o2)c1` gave ST2 inh 35%*.
Cc1ccc(NC(=O)c2ccccc2C)c([N+](=O)[O-])c1 was read as ST2 inh inactive.
`CC1=C[C@@H](CNC(=O)NC2CCCCC2)[C@H](C(C)C)C[C@H]1CC(=O)O` gave ST2 inh inactive.
Screening COc1cc(/C=c2\sc3n(c2=O)CN(c2ccc(C)cc2)CN=3)c([N+](=O)[O-])cc1OC returned ST2 inh 38%*.
CN(C)CC(NCc1cn[nH]c1-c1ccc(F)cc1)c1ccccc1 (centres undefined) was read as ST2 inh inactive.
For CC(C)C1CN(C(=O)c2ccc(N3CCCC3=O)cc2)CCCN1CC1CC1 (centres undefined) the results were ST2 inh inactive.
For COc1cccc(N(CC(=O)NCc2ccccc2OC)S(=O)(=O)c2ccc(C)cc2)c1 the results were ST2 inh inactive.
Screening Cc1ccsc1[C@@H]1CCN(C(=O)c2coc3c2C(=O)CCC3)C[C@H]1O returned ST2 inh 32%*.
CCc1ccc(C(=O)CC2(O)C(=O)Nc3ccccc32)cc1 (centres undefined) was read as ST2 inh inactive.
For Cc1sc2nc3c(C(=O)N4CCN(C(=O)c5ccco5)CC4)cccn3c(=O)c2c1C the results were ST2 inh inactive.
O=C(CN1N=NC2C(=O)N(c3ccccc3)C(=O)C21)Nc1ccc(Cl)cc1 (centres undefined) was read as ST2 inh inactive.
Screening COc1ccc(OC)c(S(=O)(=O)Nc2ccccc2)c1 returned ST2 inh inactive.
Cc1cccc(C(=O)Nc2ccc(NC(=O)c3ccc(C)c([N+](=O)[O-])c3)cc2)c1 was read as ST2 inh 32%*.
Screening COc1cc2c(cc1C(=O)NCc1cccnc1N(C)C)CCC2 returned ST2 inh inactive.
Cc1ccc(S(=O)(=O)N2CCSC2c2ccccc2Cl)c(C)c1 (centres undefined) was read as ST2 inh inactive.
`CC(C)N1C(=O)S/C(=C\c2ccc(-c3cccc(C(=O)O)c3)o2)C1=O` gave ST2 inh inactive.
Screening CN(C)c1ccc(/C=c2\sc3nc4ccccc4n3c2=O)cc1 returned ST2 inh inactive.
`CCOc1ccc2nc(N3CCCC(N4CCN(c5nonc5C)CC4)CC3)nc(C)c2c1` (centres undefined) gave ST2 inh inactive.

Compound activity deposited in PubChem BioAssay by Paczesny and Yang Labs, IUPUI and University of Michigan.
